Screen size: about 260,000 compounds; about 1,500 (0.58%) were called active. Roughly 5% stayed inconclusive and do not appear here.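 How the source made its calls: active means inhibition above a set limit at one or more doses, reproduced on every date tested; inconclusive means results disagree between test dates, or hit never tested in dose response; inactive means the rest.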 These entries were drawn from the full list. Potency and affinity values are given separately.
Each compound was assayed against Virion infectivity factor (Human immunodeficiency virus type 1 group M subtype B (isolate BH10)) + Virion infectivity factor (Human immunodeficiency virus type 1 group M subtype B (isolate BRU/LAI)) + Virion infectivity factor (Human immunodeficiency virus type 1 group M subtype B (isolate PCV12)) + Virion infectivity factor (Human immunodeficiency virus type 1 group M subtype B (isolate HXB2)) + DNA dC->dU-editing enzyme APOBEC-3G (Homo sapiens) (UniProt P69720+P69721+P69722+P69723+Q9HC16) (assay: HIV-1 Vif–A3G interaction blockers – biochemical, TR-FRET, GST-Vif 1-94, biotin-A3G peptide, dose response retest, primary screen (AID 1117319;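 further: Vif residues 1-94 fused to GST binding biotinylated APOBEC3G peptide 110-148; 0% = full assay without inhibitor and 100% = GST in place of GST-Vif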)). Settings: TR-FRET GST-Vif / biotin-A3G peptide binding; stronger effect = higher value.

inhibition, inactive:
COc1ccc(C)cc1NC(=O)NCc1ccc(F)cc1 7.92%, COc1ccc(OC)c(NC(=O)NCc2cccnc2)c1 -1.39%, O=C(CCNC(=O)c1ccc(Cl)cc1)NCc1ccccc1Cl -1.5%, COc1cccc(-c2c3c([nH]c(=O)c2C#N)CCc2cc(OC)ccc2-3)c1 -2.14%, CCCCN1CC(COCc2ccccc2)Oc2cc(Br)ccc2S1(=O)=O (stereo unspecified) -3.27%, CCC(C(=O)OCC(=O)Nc1ccc(C(N)=O)cc1)c1ccccc1 (stereo unspecified) -11.4%, CCC(C(=O)OCC(=O)Nc1ccc(F)cc1)c1ccccc1 (stereo unspecified) 11.7%, CCSc1nnc(NC(=O)[C@@H](NC(=O)c2ccccc2F)C(C)C)s1 -8.51%, Cc1c(Cl)ccc2c1NC(=O)[C@]21[C@@H]2C(=O)N(Cc3ccccc3)C(=O)[C@@H]2[C@@H]2CCCN21 2.38%, Cc1cc(Cl)c2c(c1)[C@]1(C(=O)N2)[C@@H]2C(=O)N(Cc3ccccc3)C(=O)[C@@H]2[C@@H]2CCCN21 28.3%, O=C(Cc1n[nH]c(=O)c2ccccc12)OCC(=O)c1ccc(F)c(F)c1 -13.4%, Cc1cc(NC(=O)Nc2ccc(F)cc2F)n(C)n1 -0.16%, C#CCN(C[C@H]1[C@H](OC(=O)Nc2c(C)noc2C)[C@H](OC(=O)Nc2c(C)noc2C)C[C@@H](C(=O)OC)[C@H]1C(=O)OC)S(=O)(=O)c1ccc(C)cc1 1.23%, COc1ccccc1C(=O)N(CCN(C)C)c1nc2cc(C)cc(C)c2s1 -1.26%, Cc1c(Cl)cnc(NC(=O)COC(=O)/C=C/c2ccco2)c1Cl 19.7%, Cc1nc(NC(=O)COC(=O)/C=C/c2ccco2)c(Cl)cc1Cl 20.2%, CCC1CCCCN1C(=O)CSc1nnc(N)s1 (stereo unspecified) -4.63%, O=C(NCC(c1ccco1)N1CCc2ccccc2C1)c1ccc(F)cc1 (stereo unspecified) -9.45%, COc1ccc(CCNC(=O)/C=C/C(=O)O)cc1 14.3%, O=C(/C=C/c1ccco1)NCCc1ccccc1 0.33%, CC1(C)Cc2nc3sc(C(=O)NCCCO)c(N)c3cc2CS1 -0.06%, CCC1(C)Cc2nc3sc(C(=O)O)c(N)c3cc2CO1 (stereo unspecified) 32.8%, COc1ccc(-c2ccc3c(c2)C2CC3CCN2C(=O)C(C)(C)C)cc1 (stereo unspecified) -6.26%, COc1ccc(Cc2nnc(SCC(=O)NC(C)c3ccccc3)o2)cc1 (stereo unspecified) 8.9%, CCOC(=O)C1(C)NC(c2ccco2)C2C(=O)N(C)C(=O)C21 (stereo unspecified) 2.73%, CCOC(=O)C1(CC)NC(c2ccco2)C2C(=O)N(CC)C(=O)C21 (stereo unspecified) 0.75%
